USP28 block – inhibitors of human USP28 deubiquitinase; Q96RU2; inhibition, % at 25 µM; AID 1645857; actives 3% (n = 47,000); purified USP28, Ub-rhodamine cleavage fluorescence, 30 min
USP10 inh – blocks human USP10 ubiquitin-rhodamine cleavage. Q14694. purified USP10, Ub-rhodamine fluorescence, 60 min. inhibition, % at 20 µM. actives 1.1% (n = 47,000). AID 1645856
USP7 block – blocks human USP7 ubiquitin-rhodamine cleavage; purified USP7, Ub-rhodamine cleavage fluorescence; actives 0.3% (n = 47,000); AID 1645854; inhibition, % at 20 µM
OTUD3 inh – inhibitors of human OTUD3 deubiquitinase. Q5T2D3. purified OTUD3, Ub-rhodamine fluorescence, 2 h. inhibition, % at 25 µM. actives 0.7% (n = 47,000). AID 1645858
USP8 inh – inhibitors of human USP8 deubiquitinase; inhibition, % at 20 µM; actives 4.2% (n = 47,000); purified USP8, Ub-rhodamine cleavage fluorescence, 30 min
Target sequence (P40818 whole entry, looked up): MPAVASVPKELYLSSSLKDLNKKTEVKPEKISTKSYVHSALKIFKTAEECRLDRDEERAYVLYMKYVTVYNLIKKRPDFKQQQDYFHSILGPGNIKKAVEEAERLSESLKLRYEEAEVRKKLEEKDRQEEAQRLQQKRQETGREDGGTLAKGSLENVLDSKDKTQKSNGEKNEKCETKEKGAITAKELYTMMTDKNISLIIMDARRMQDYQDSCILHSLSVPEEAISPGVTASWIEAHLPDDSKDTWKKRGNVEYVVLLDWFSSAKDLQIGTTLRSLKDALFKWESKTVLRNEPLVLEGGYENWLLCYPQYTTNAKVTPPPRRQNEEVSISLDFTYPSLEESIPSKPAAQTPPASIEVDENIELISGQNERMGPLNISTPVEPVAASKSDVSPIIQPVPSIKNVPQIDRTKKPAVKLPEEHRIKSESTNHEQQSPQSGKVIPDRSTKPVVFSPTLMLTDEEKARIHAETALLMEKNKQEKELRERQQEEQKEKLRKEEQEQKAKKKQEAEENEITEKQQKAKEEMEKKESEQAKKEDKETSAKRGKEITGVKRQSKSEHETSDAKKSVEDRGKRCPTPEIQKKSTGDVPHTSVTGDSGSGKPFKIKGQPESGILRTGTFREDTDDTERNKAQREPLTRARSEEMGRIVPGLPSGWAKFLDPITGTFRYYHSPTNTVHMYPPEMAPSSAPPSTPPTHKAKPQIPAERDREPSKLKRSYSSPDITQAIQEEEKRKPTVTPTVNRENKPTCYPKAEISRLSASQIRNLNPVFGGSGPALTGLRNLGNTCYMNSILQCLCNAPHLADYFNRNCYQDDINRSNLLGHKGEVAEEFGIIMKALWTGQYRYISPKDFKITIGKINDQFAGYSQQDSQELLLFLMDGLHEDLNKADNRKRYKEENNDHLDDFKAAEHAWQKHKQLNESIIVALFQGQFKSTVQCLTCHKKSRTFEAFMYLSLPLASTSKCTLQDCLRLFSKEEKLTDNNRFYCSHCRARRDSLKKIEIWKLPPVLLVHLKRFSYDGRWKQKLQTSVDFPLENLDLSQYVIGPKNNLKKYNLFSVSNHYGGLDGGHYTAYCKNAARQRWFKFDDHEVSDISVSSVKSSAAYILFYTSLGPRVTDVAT
UCHL1 block – blocks human UCHL1 ubiquitin-rhodamine cleavage. purified UCHL1, Ub-rhodamine cleavage fluorescence. AID 1645859. inhibition, % at 20 µM. P09936. actives 0.2% (n = 47,000)
An asterisk follows results filed as active; / = no result shown. A selection: hits, their analogues and other compounds. The true share with any hit is near 6.8%. No stated cut-off is given here; in the data, active means inhibition above about 30%; inactive means the rest.

SMILES	USP28 block	USP10 inh	USP7 block	OTUD3 inh	USP8 inh	UCHL1 block
CCOc1ccc(NC(=O)Cn2c(=O)n(CC(=O)NCc3ccc(C)cc3)c(=O)c3sccc32)cc1	15	18	14	20	30	5
CCCn1cnnc1C1CCN(Cc2ccco2)CC1	4	-6	1	5	11	0
CCc1cc2c(=O)[nH]c(Cc3ccc(OC)cc3)nc2s1	11	9	2	8	35*	3
O=C(Nc1ccccc1)C1COc2ccccc2C1 (centres undefined)	7	3	0	0	0	-3
CC1=C(C(=O)OCCc2ccccc2)C(c2ccc3c(c2)OCO3)NC(=O)N1 (centres undefined)	34*	8	0	12	6	8
COc1cccc(CNC(=O)C2=Cc3cccc(OC)c3OC2)c1	60*	-1	0	0	20	0
CC(=O)NC[C@H]1C[C@]2(C)[C@@H](CCCC[C@]2(C)O)N1C(=O)c1ncccn1	-11	0	2	3	-9	-3
O=C(O)C1C(C(=O)Nc2ccccc2)C2(c3ccccc3)C(=O)C1(c1ccccc1)C(c1ccccc1)=C2c1ccccc1 (centres undefined)	86*	69*	66*	64*	51*	7
Cc1ccc(Cn2c(=O)c3ccccc3n3c(CCC(=O)NCCc4c[nH]c5ccccc45)nnc23)cc1	-5	-8	-13	-29	-24	-6
COc1cccc(NC(=O)Nc2ccc3nc4n(c(=O)c3c2)CCCC4)c1	55*	16	13	13	50*	9
CC(=O)Oc1cn(C(C)c2ccccc2)c2nc(C)n3c4ccccc4nc3c12 (centres undefined)	-43	-11	-17	-43	-24	-16
COCCN(C(=O)C1CC1)c1nc(-c2ccccc2)cs1	18	4	0	11	31*	6
O=C(Nc1nc2c(s1)CCCC2)c1cccc(Cl)c1Cl	38*	6	-21	8	15	3
Cc1nc(C2CCCN2C(=O)c2ccnn2C)nc2c1CC(=O)N2Cc1ccc(F)cc1 (centres undefined)	-45	-6	-8	-29	40*	2
O=C(CC(c1ccccc1)c1ccccc1)N1CCN(c2ccc(F)cc2)CC1	15	5	-12	9	0	8
Clc1ccc(CN2CCc3nc(Nc4ccc5c(c4)OCO5)ncc3C2)cc1	-1	6	-11	-9	30*	9
O=C(c1nnn(Cc2ccc(Cl)cc2)c1-n1cccc1)N1CCSCC1	36*	1	-3	5	10	3
CC1CCCCN1C(=O)c1cc(-c2cnc(-c3ccnn3C)nc2)cn1C (centres undefined)	-7	-5	/	2	-10	0
CCOc1ccc2nc(-n3nc(C)c4c3NC(=O)CC4c3cc(F)ccc3F)sc2c1 (centres undefined)	-21	-3	1	-13	-6	-3
Cc1ccc(Nc2nc(O)c(CC(=O)Nc3cccc(Cl)c3C)s2)cc1C	6	30*	12	19	63*	2
O=C(CCCCn1c(=O)c2ccccc2n(CC(=O)Nc2ccc3c(c2)OCCO3)c1=O)NCc1ccco1	14	43*	7	8	3	0
COc1cccc(N2CCN(c3ccc4nnc(CCC(=O)NCc5ccco5)n4n3)CC2)c1	-5	-8	-8	-4	-9	-7
COc1ccc(CN(C(=O)c2nc3n(n2)-c2ccccc2S(=O)(=O)N3)C2CC2)cc1	5	14	3	5	5	-1
O=C(NCc1ccc(Cl)cc1)C1CCN(c2cncnc2N2CCCC2)CC1	2	-8	-15	-23	-21	-7
COc1ccc2nc(N3CC(C(=O)Nc4ccc(C(N)=O)cc4)C3)sc2c1	32*	26	12	16	15	9
SMILES	USP28 block	USP10 inh	USP7 block	OTUD3 inh	USP8 inh	UCHL1 block
Cc1nc(N2CCCCC2)ncc1C(=O)Nc1ccccc1F	6	0	-3	-1	8	0
COCCCNC(=O)c1ccc(-c2ccc(N3CCCCC3)nc2)cc1	18	12	-9	15	37*	1
Cc1cccc(-c2cc(C(=O)Nc3ccccc3F)[nH]n2)c1O	36*	13	11	19	24	5
CN(Cc1ccc2c(c1)OCO2)C(=O)c1nc(-c2ccccc2)n(-c2ccccc2)n1	28	5	4	13	-49	4
O=C1CC(c2noc(-c3cccc(F)c3)n2)CN1Cc1ccccc1 (centres undefined)	-4	-1	-19	0	-9	0
O=C(Nc1cccc(Oc2ccccc2)c1)c1c(F)cccc1F	36*	-4	-2	-20	-8	3
COc1ccc2nc(Nc3nc(-c4cnc(N5CCOCC5)nc4C)cc(=O)[nH]3)nc(C)c2c1	2	-1	10	2	1	4
COc1ccc(CNc2ccc(-c3ccccc3)nn2)cc1	11	8	6	0	3	0
O=C(Cn1cnc(NC(=O)c2ccccc2)n1)Nc1ccccc1F	10	0	4	12	17	1
COc1ccc(NS(=O)(=O)c2cc(-c3cnc(C4CC4)o3)ccc2C)cc1OC	-7	1	-2	0	-5	-1
CC(C)c1nc(N2CCCC2=O)sc1C(=O)Nc1ccc(F)cc1	32*	1	-1	-1	20	5
CC(=O)N1CC(C(=O)NCc2ccc3c(c2)OCO3)C1	9	6	3	18	-16	2
Cc1ccc2c(c1)c1c(n2CCN(Cc2ccccc2)Cc2ccccc2)C(O)CCC1 (centres undefined)	-8	3	7	0	0	3
C[C@@H](C(=O)Nc1ccc2c(c1)OCO2)n1c(=O)[nH]c2ccccc2c1=O	6	9	5	2	85*	3
Cc1cc(NS(=O)(=O)c2ccc(NC(=O)c3ccc(N4CCCC4)c([N+](=O)[O-])c3)cc2)no1	14	31*	-12	8	-68	5
O=C(Nc1c2c(nn1-c1ccc([N+](=O)[O-])cc1)CS(=O)(=O)C2)c1cccs1	6	5	-4	18	-62	4
C/C1=C\CCC(C)C(O)CC(O)C(C)C(O)CCC(C)C(O)CC2(O)OC(CC(OC(=O)CC(=O)O)CC(O)CC(O)CC(O)C(C)C(O)/C=C/C(C)C(C(C)CCCCCCCCN=C(N)N)OC1=O)CC(O)C2O (centres undefined)	51*	-9	-9	-26	-19	-2
CC(C)C(NC(=O)c1ccccc1Cl)C(=O)OCC(=O)NCc1ccc2c(c1)OCO2 (centres undefined)	-3	0	-1	-4	1	0
O=C(NCc1ccccn1)c1cn(-c2ccc(Cl)cc2)nn1	0	2	-1	-1	-9	1
COc1ccc(CN2C(=O)c3cc(-c4ccco4)nn3CC2(C)C(=O)NCc2ccc(C)cc2)cc1 (centres undefined)	1	6	0	-11	-30	0
COc1ccc(-c2csc(N)n2)c2ccccc12	-11	-3	-11	-20	83*	-2
O=C(CN1C[C@@H](c2cccnc2)[C@@]2(CCCC(=O)N2)C1)NCCOc1ccccc1	-3	-2	0	-4	4	-1
